Measured values reported in PubChem BioAssay AID493201 (National Center for Advancing Translational Sciences (NCATS), 2011).
Records with an inconclusive call do not appear. Unmarked numbers belong to inactive results. Calls of active or inactive are those of the source. Calls follow the shape of the dose curve; as a rule, active = well fitted activation curve with a large enough effect; inconclusive = small, poorly fitted or top-dose-only effect; inactive = no such curve, though single readings can be large or run the other way.

Test: qHTS Assay for Identifying a Potential Treatment of Ataxia-Telangiectasia: Secondary assay (no NCS) hit validation;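 also: phosphorylated KAP1 signal as a proxy for ATM-like kinase activity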; as to activation: 0% is about no effect
Conditions: A-T patient fibroblasts, AlphaLISA, no DNA damage added, 90 min; series mostly up to 76.9 µM; activation: at the top concentration
How it was run: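 Without NCS-induced DNA breaks, ATM-like activity scored as phospho-KAP1 AlphaLISA signal (pKAP1/total KAP1 bead pair) in ATM-null F2112 fibroblasts; compound series up to 76.7 uM final, 37C incubation, lysates read on AlphaScreen protocol.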
Potency is read from the fitted curve at half-maximal effect.

| Structure (SMILES) | activation | Potency |
| --- | --- | --- |
| CCOc1ccc(NC2=CC(=O)CCC2)cc1 | 2.15% | – |
| Cc1ccc(NC(=O)NC(=O)N(C(C)C)S(C)(=O)=O)nc1 | 11.3% | – |
| CC(=O)Nc1ccc(NC(=O)CSc2nnnn2-c2ccc(F)cc2)cc1 | 2.61% | – |
| N#C/C(=C/c1ccc(F)cc1)C(N)=S | -3.23% | – |
| CC1CC(C)CN(S(=O)(=O)c2ccc(C(=O)NCCCn3ccnc3)cc2)C1 (stereo not drawn) | 3.23% | – |
| COc1ccc(-n2c(C)cc(=O)[nH]c2=O)cc1 | 1.08% | – |
| O=c1c2cc(Br)ccc2nc(-c2ccccc2)n1O | 1.08% | – |
| O=C(NC12CC3CC(CC(C3)C1)C2)c1cccc(OC(F)F)c1 | -6.45% | – |
| COc1ccc(C2/C=C\CN(S(=O)(=O)c3ccc4ccccc4c3)CC(=O)N2Cc2ccc(F)cc2)cc1 (stereo not drawn) | – | 41.2 µM (active) |
| CCC(=O)NC1=C(Cl)C(=O)C(NC(=O)CC)=C(Cl)C1=O | 16.1% | – |
| COc1ccccc1[C@H]1C(c2cccc(Cl)c2)=NN(c2ccccc2)[C@@H]1CO | 0% | – |
| CCC(C)N1C(=S)SC(C)(C)C1N(O)C(=O)NC1CCCCC1 (stereo not drawn) | -0.848% | – |
| CC(C)C1CC(CCN)(c2ccccc2)CCO1 (stereo not drawn) | -1.74% | – |
| Cc1oc2c(c(C)cc3oc(=O)c(CC(=O)NCC(=O)NCC(=O)O)c(C)c32)c1C | – | 3.28 µM (active) |
| CCn1c(SCc2cccc(F)c2)nnc1-c1ccncc1 | 11.8% | – |
| COCCCNC(=O)c1c[nH]c2ccc(S(=O)(=O)N(C)c3ccccc3C)cc2c1=O | -5.93% | – |
| CCOC(=O)C1=C(C)N(c2ccc(OC)cc2)C(=O)/C1=C\c1ccc(O)c(OCC)c1 | -4.3% | – |
| O=C(O)c1nccnc1C(=O)Nc1ccccc1-c1ccccc1 | 26.1% | – |
